This is an account of results in PubChem BioAssay AID743279 (National Center for Advancing Translational Sciences (NCATS), 2014).

Out of some 360,000 compounds screened, about 17,000 (4.7%) were called active. Inconclusive results (about 5%) are left out. Cut-off read from the data, not from the text of the source: active = activity change below about -50%; inconclusive = mostly about -30% to -49%; inactive = weaker than that. Shown is part of a subset that was picked to be rich in actives.
% is set by controls: 0 for no effect and ±100 for the full control effect.

This assay is described as follows: qHTS for Inhibitors of Inflammasome Signaling: IL-1-beta AlphaLISA Primary Screen. The conditions noted are these: THP-1 LPS/ATP IL-1B secretion, 16 h; at 57.5 µM, hits give low values. The essentials: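 THP-1 cells pretreated 1 hr with compounds (up to 57.5 uM final), then stimulated with LPS (250 ng/mL final) plus ATP (1.25 mM final); secreted IL-1B measured by AlphaLISA after 16 hr, decreased signal indicating inhibition.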
For the compound `CC(C)Oc1cc(F)ccc1-c1cc(C(=O)Nc2cccc(Cl)c2)[nH]n1`, the activity change is 19.8% (inactive).

For `CC1(c2ccccc2)CC(C)(C)N(C(=O)c2cc([N+](=O)[O-])cc([N+](=O)[O-])c2)c2ccccc21` (configuration not stated), the activity change was 5.37% (inactive).

Consider `Cc1n[nH]c(=O)c2c(NC(=O)CSc3ccccc3F)oc(C)c12`, for which the activity change was -0.579% (inactive).

Take `CSCCC(NC(=O)c1ccccc1)C(=O)N1CCN(Cc2ccc(Cl)cc2)CC1` (configuration not stated): the activity change is -78.1% (active).

Turning to `CCCNC(=O)C1(C)CCN1C(=O)Cc1ccc(-c2ccccc2)cc1` (configuration not stated), the activity change was -1.04% (inactive).

On to `COC(=O)c1ccc2c(c1)S(=O)(=O)NC2C` (configuration not stated), for which the activity change was 5.94% (inactive).

Regarding `Cc1ccccc1-c1csc(C(O)c2cccc(Cl)c2)n1` (configuration not stated), the activity change was -11.7% (inactive).

As to `CN(c1ccc(O)cc1)c1nc(-c2cccnc2)cs1`, the activity change was 40.3% (inactive).

On to `Cc1c(Cl)cccc1NC(=S)NCC(O)c1ccccc1` (configuration not stated), for which the activity change was -6.92% (inactive).

Take `CC1CN/C(=C\C(=O)c2ccc(Br)cc2)C(=O)N1` (configuration not stated): the activity change is -2.3% (inactive).

In the case of `CC(C)NC(=O)C1(C)CCCCN1Cc1cccc(C(F)(F)F)c1` (configuration not stated), the activity change is 12.4% (inactive).

Consider `CCN(CC)CCNC(=O)c1ccc(NS(=O)(=O)c2ccc3c(c2)OCCO3)cc1`, for which the activity change was -6.92% (inactive).

For `O=C(NC(=S)Nc1ccc(Cl)cc1Cl)C1CC1`, the activity change is 19.2% (inactive).

As to `COc1ccc(-c2ccc3c(c2)[C@@H]2C[C@H](N(C)S(=O)(=O)c4ccccc4)[C@H]([C@H](C)O)C(=O)N2CC3)cc1`, the activity change is -14.6% (inactive).

As for `COc1ccccc1-n1nnnc1SCC(=O)NC(=O)Cc1ccccc1`, the activity change is 4.79% (inactive).

For the compound `O=C(OC1CC2CC1[C@H]1CCCCN1C2=O)N1CCOCC1` (some centres not stated), the activity change is 7.59% (inactive).

For the compound `CCCC(C(=O)N1CCOCC1)N1C(=O)C2C3C=CC(C3)C2C1=O` (configuration not stated), the activity change was -7.71% (inactive).

Take `CN(C)C(=O)c1coc2nc3ccccc3nc12`: the activity change was 25.5% (inactive).

On to `NC(c1ccccc1)c1csc(NC(=O)Nc2cccc(C(F)(F)F)c2)n1` (configuration not stated), for which the activity change was -106% (active).

`Cc1cc2c(C)nc(N/N=C/c3ccccc3)nc2o1`: the activity change was -78.8% (active).

Regarding `COc1cccc2c(=O)n(CC(=O)N3CCCCCC3)ccc12`, the activity change was -3.57% (inactive).

As for `CCCCc1ccc(S(=O)(=O)NC(=O)C2(C)CCN2C(=O)c2ccccc2)cc1` (configuration not stated), the activity change was 48.7% (inactive).

As for `CCN(CC)CCCNC(=O)c1cc2c(=O)[nH]c3ccc(C)cc3c2s1`, the activity change was -65.6% (active).

As to `COc1cccc(C(=O)OCC(=O)c2[nH]c(C)c(C(C)=O)c2C)c1`, the activity change was 12.1% (inactive).

With `CCOC(=O)[C@@H]1[C@H]2COc3ccc(Br)cc3[C@H]2N2C(=O)N(c3ccc(Cl)cc3)C(=O)[C@@]12C`, the activity change was 8.14% (inactive).

Regarding `C[C@H]1CN([C@@H](C)CO)C(=O)c2cc(-c3cccc(F)c3)cnc2O[C@@H]1CN(C)S(C)(=O)=O`, the activity change is 7.01% (inactive).

For the compound `O=C(CCCN1C(=O)CCC1=O)Nc1ccc(Cl)c(C(F)(F)F)c1`, the activity change was 3.74% (inactive).

Turning to `CC(=NC1CCN(Cc2ccccc2)CC1)c1c(O)[nH]c(=O)[nH]c1=O`, the activity change is 4.26% (inactive).

As to `COc1ccc(-c2nnc(SCC(=O)c3ccco3)n2-c2ccccc2)cc1`, the activity change is -3.17% (inactive).

As for `CCCN(CCC)CC(O)COc1ccccc1C(=O)Nc1ccccc1` (configuration not stated), the activity change is -6.43% (inactive).

Turning to `Cc1nn(Cc2ccc(Cl)cc2)c(Cl)c1/C=N/NC(=O)CNc1ccccc1F`, the activity change is -13.7% (inactive).

As for `CCN(CC)C(=O)CSc1ncnc2c1cnn2-c1ccccc1`, the activity change is -11.6% (inactive).

In the case of `NS(=O)(=O)c1ccc(CCNc2nc(C(F)(F)F)nc3ccccc23)cc1`, the activity change was -29.6% (inactive).

Take `CC(C)(C)c1ccc(/C=C2\SC(=O)N=C2N)cc1`: the activity change is 3.39% (inactive).

In the case of `Cc1ccc(S(=O)(=O)N2CCN(C(=O)CSc3cc(C)ccc3C)CC2)c(C)c1`, the activity change was -51.4% (active).

As to `COCCNC(=O)CSc1nc2sccc2c(=O)n1-c1ccccc1`, the activity change was 14% (inactive).

On to `CCOC(=O)C(Cc1ccc(N)cc1)N1C(=O)c2ccccc2C1=O` (configuration not stated), for which the activity change is 12.1% (inactive).

`CCOC(=O)CNC(=O)N1c2ccccc2Sc2ccccc21`: the activity change is -21% (inactive).

Regarding `Cc1ccc(Cc2c(-c3ccco3)nc3ccc(Cl)cn23)cc1`, the activity change was -76.3% (active).

Take `COc1ccccc1NC(=O)Nc1nnc(Cc2ccc(F)cc2)s1`: the activity change is 28.6% (inactive).

For `Cc1cc(C)cc(NC(=O)C2CCCN(S(=O)(=O)c3ccc4[nH]c(=O)ccc4c3)C2)c1` (configuration not stated), the activity change is -11.9% (inactive).

For `Cc1ccc(OCCNC(=O)c2cccc(S(=O)(=O)N3CCN(Cc4ccccc4)CC3)c2)cc1`, the activity change is -14.6% (inactive).

As to `O=C(COC(=O)c1ccncc1)Nc1ccc2c(c1)OCO2`, the activity change was 7.7% (inactive).

For the compound `COc1ccc(NC(=O)c2cc(-c3ccc(C)o3)nc3ccccc23)cc1`, the activity change is -5.74% (inactive).

As for `Cc1cc(C)c(NC(=O)CSc2nc3ccncc3[nH]2)c(C)c1`, the activity change was -69.3% (active).

With `Cc1nnc(NC(=O)Nc2ccc(Cl)c(Cl)c2)s1`, the activity change was -94% (active).

As for `CNS(=O)(=O)c1ccc2c(c1)[nH]c(=S)n2C`, the activity change is -25% (inactive).

On to `Cc1cccc(N(C(=O)c2csnn2)C(C(=O)NCc2ccccc2)c2ccncc2)c1` (configuration not stated), for which the activity change was -12.7% (inactive).

For the compound `CCCCN(C(C)=O)c1ccc2c(c1)C1CC2CCN1Cc1ccccc1` (configuration not stated), the activity change was -22.2% (inactive).

For the compound `CCCCC[C@H](C)N1C[C@@H](COCc2ccccc2)Oc2cc(N3CCC[C@@H]3CO)ccc2S1(=O)=O`, the activity change was 0.594% (inactive).

As for `COc1ccccc1CNCc1cccs1`, the activity change was 10.3% (inactive).

As for `COC(=O)Cc1c(-c2[nH]c3ccccc3c2CC(=O)OC)[nH]c2ccccc12`, the activity change is 0% (inactive).

For `CCc1nc2ccc(C(=O)Nc3cccc(OC)c3)cn2c1N(CCC(C)C)CCN(C)C`, the activity change was 30.7% (inactive).

As for `C/C(=N\Nc1nc2ccccc2[nH]1)c1cccs1`, the activity change was -66.3% (active).

For the compound `CCOc1nc(OCC)nc(-n2cc(-c3ccccc3)nn2)n1`, the activity change was -60.1% (active).

In the case of `Cc1ccc(N2CCN(c3ccc(C)cc3)C2c2ccccn2)cc1`, the activity change was -6.85% (inactive).

In the case of `CCCNC(=O)C1(C)CCN(C(=O)c2cc(F)ccc2C)C1` (configuration not stated), the activity change is 34.1% (inactive).

On to `Cc1ccccc1CS(=O)(=O)CC1(O)CCN(C(=O)c2cccc(C(F)(F)F)c2)CC1`, for which the activity change was 9.6% (inactive).

Regarding `CCOC(=O)c1c(NC(=O)COC(=O)c2ccc(S(=O)(=O)C(F)F)cc2)sc(C(=O)N(C)C)c1C`, the activity change was -22% (inactive).

Take `O=C(COc1nc2ccccc2nc1N1CCOCC1)NCC(F)(F)F`: the activity change is 0.929% (inactive).

Take `C[C@H](CO)N1C[C@H](C)[C@@H](CN(C)C(=O)C2CCCCC2)OCc2cnnn2CCCC1=O`: the activity change is 2.8% (inactive).

Consider `C=CS(=O)c1sc(Cl)c(N2CCOCC2)c1[N+](=O)[O-]` (configuration not stated), for which the activity change is -104% (active).

Turning to `Cc1cc(NC(=O)COc2ccc([N+](=O)[O-])cc2)no1`, the activity change was -22.5% (inactive).

Take `Cc1ccc(OCC(=O)Nc2ccccc2C(=O)NC2CC2)cc1C`: the activity change is 0% (inactive).

On to `Cc1ccc(CNC(=O)C(=O)c2cn(CC(=O)N3CCOCC3)c3ccccc23)cc1`, for which the activity change is -24.4% (inactive).

Regarding `CCCCCCCCCCOC(=O)Cn1c(COc2ccc(C)cc2)[n+](C)c2ccccc21`, the activity change was -90.4% (active).

For `COc1cc2ccc(C(C)=O)c(O)c2cc1OC`, the activity change was -10.2% (inactive).

For `CNC(=O)c1ccc(CN(C)C(=O)c2cc(C3CC3)nc3c2cnn3C(C)C)cc1`, the activity change is -23.4% (inactive).

As for `CC1CCCC(NC(=O)COC(=O)c2ccccc2C(=O)N(C)C2CCCCC2)C1C` (configuration not stated), the activity change is -16.9% (inactive).

On to `Cc1ccc(-c2nc(CSCC(=O)NC3CCN(Cc4ccccc4)CC3)c(C)o2)cc1`, for which the activity change was -64.8% (active).

With `CC(=O)Nc1ccc(C(=O)Nc2cc(S(=O)(=O)N3CCOCC3)ccc2N2CCOCC2)cc1`, the activity change is -12.6% (inactive).

With `CC(C)c1cccc(C(C)C)c1Nc1cn[nH]c1`, the activity change was -1.8% (inactive).

For the compound `Cc1ccccc1Nc1nc(-c2cccnc2)cs1`, the activity change was -83.1% (active).

For `Cc1nc(N2CCN(c3ccccn3)CC2)c2c(C)c(C(=O)Nc3ccc(F)c(Cl)c3)sc2n1`, the activity change is -58.3% (active).

As for `O=C(Nc1ccccc1)OCc1cn(-c2ccc(Cl)cc2)nn1`, the activity change is 33.8% (inactive).

Take `O=C(Nc1cccc(NC(=O)c2cccc(F)c2)c1)c1ccccc1`: the activity change was 15.3% (inactive).

For the compound `Cc1cccc(-c2cnc(C(O)c3ccc4ccccc4c3)[nH]2)c1` (configuration not stated), the activity change is 0% (inactive).

In the case of `CC(=O)Oc1ccc(Cn2c(C)c(C(=O)NCc3ccc(C#N)cc3)sc2=O)cc1`, the activity change is 8.83% (inactive).

Regarding `COc1ccc(S(=O)(=O)N2CCN(C(C)C(=O)Nc3ccc(C(C)C)cc3)CC2)cc1` (configuration not stated), the activity change is -16.4% (inactive).

`CC1CC(=O)N(CC(=O)Nc2cccc(Cl)c2)c2ccccc2S1(=O)=O` (configuration not stated): the activity change was -6.86% (inactive).

As to `CCCS(=O)(=O)NC(=O)C1(C)CCCN(C(=O)c2cccs2)C1` (configuration not stated), the activity change is 1.15% (inactive).

Turning to `CN(C)c1ccc(/C=C/C(=O)c2ccc(O)cc2)cc1[N+](=O)[O-]`, the activity change is -97.8% (active).

In the case of `Cc1ccccc1C(=O)OC1OC(=O)C(Cl)=C1Nc1ccccc1` (configuration not stated), the activity change was -17.8% (inactive).

Turning to `CCC(C)N(C(=O)CSc1ncnc2c1cnn2-c1ccccc1)C1CCS(=O)(=O)C1` (configuration not stated), the activity change is -9.61% (inactive).

`Cc1cccc(NC(=O)Nc2ccc3c(c2)OCO3)n1`: the activity change was -14.3% (inactive).

For the compound `CC(Nc1nc(C(F)(F)F)nc2ccccc12)c1cccs1` (configuration not stated), the activity change is -63.4% (active).

For the compound `CCC(C)(C)n1nnnc1C(c1ccc(OC)c(OC)c1)N1CCN(C(=O)c2ccco2)CC1` (configuration not stated), the activity change is 1.37% (inactive).

As to `COC(=O)c1ccc2nc(-c3ccccc3)c(Cc3ccc(OC)cc3C)n2c1`, the activity change is -3.04% (inactive).

As for `CC(=O)OCc1cc(=O)n(C)c(=O)n1C`, the activity change is 18.2% (inactive).

Regarding `CC1(C)OC(=O)C2=C(C[C@@H](C3CCCC3)O[C@@H]2c2ccc(Cl)cc2)O1`, the activity change is 30.2% (inactive).

`O=C1OC(OC(=O)c2ccccc2Br)C(N2CCOCC2)=C1Cl` (configuration not stated): the activity change was -12.8% (inactive).

For `COc1ccc(OC)c(/C=C/C(=O)OCC(=O)Nc2ccc3c(c2)OCCO3)c1`, the activity change is 37.8% (inactive).
